# From PubChem BioAssay
# Records with an inconclusive call do not appear. Active and inactive are the calls of the source.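 The calls were made as follows, unless noted: active = viability increase at or above a cutoff of the median across tested compounds plus 3 SD (cut at about 8.5% in these data, passing the limit was not always enough); inconclusive = some gains above the cutoff, reason not given; inactive = the rest.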
# Tests used:
# [1] = reducers of endogenous Her2 protein level, primary screen, SKBR3 breast tumor cells, AlphaScreen, ATP viability (AID 461;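 active = Her2 level under about 52% in both replicate screens, with viability over 70% of control, limit read from the data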;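 as to Her2 level: lower value means less Her2 protein in the cells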;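 as to viability: percent of carrier control wells set as 100% viability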); settings: 18-24 h, measured here: SKBR3 viability, ATP luminescence, at 10 µM
# [2] = target: Receptor tyrosine-protein kinase erbB-2 (Homo sapiens) (UniProt P04626); test: as above; settings: 18-24 h, at 10 µM, stronger effect = lower value
# Sequence of Receptor tyrosine-protein kinase erbB-2 (Homo sapiens) (P04626 whole entry, looked up): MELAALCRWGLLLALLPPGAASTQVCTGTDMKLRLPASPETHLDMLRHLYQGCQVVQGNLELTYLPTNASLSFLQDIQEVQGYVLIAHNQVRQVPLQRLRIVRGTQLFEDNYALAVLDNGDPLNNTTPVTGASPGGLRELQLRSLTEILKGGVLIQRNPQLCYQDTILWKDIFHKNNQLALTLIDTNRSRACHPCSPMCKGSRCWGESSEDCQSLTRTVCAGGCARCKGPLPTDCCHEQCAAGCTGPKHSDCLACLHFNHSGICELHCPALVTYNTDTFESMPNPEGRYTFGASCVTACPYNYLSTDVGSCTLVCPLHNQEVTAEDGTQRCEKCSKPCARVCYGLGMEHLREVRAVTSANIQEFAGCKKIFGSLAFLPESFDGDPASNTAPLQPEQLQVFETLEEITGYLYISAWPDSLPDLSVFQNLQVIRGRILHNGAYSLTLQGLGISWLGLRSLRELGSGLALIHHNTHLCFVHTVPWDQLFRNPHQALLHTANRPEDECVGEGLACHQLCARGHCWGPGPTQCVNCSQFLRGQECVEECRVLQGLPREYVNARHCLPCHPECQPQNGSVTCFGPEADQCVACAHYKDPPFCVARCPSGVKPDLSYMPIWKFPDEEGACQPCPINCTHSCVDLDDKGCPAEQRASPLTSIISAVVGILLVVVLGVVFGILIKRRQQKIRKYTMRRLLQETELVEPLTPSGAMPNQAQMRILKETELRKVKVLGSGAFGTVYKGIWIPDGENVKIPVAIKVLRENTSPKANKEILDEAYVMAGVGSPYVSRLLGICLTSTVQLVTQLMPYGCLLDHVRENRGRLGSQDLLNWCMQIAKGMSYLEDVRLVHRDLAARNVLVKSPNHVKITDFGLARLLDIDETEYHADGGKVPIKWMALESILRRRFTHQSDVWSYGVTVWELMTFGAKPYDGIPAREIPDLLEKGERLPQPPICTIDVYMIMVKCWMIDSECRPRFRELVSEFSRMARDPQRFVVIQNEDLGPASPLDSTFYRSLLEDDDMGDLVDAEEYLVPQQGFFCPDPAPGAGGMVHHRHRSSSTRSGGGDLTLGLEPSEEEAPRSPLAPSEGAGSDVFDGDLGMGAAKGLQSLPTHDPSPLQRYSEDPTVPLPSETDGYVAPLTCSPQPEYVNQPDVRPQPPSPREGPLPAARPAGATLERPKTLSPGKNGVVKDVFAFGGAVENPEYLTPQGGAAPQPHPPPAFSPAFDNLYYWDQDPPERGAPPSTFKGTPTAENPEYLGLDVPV
# [3] = SK-BR-3 cell growth inhibitors, pilot screen, 24 h, human (AID 572;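 active = viability at or below 10% of carrier control in both of two separate runs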;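 also: compound exposure lasted between 18 and 24 h rather than exactly 24 h; 100% = carrier-treated control wells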); settings: SK-BR-3 viability, CellTiter-Glo luminescence, at 10 µM, stronger effect = lower value
# [4] = HUVEC growth inhibition – cell-based, human, primary screen (AID 575;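 active = viability at or below 30% in both replicate assays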;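 also: 100% = median of untreated cell wells with 0.1% DMSO on each plate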); settings: HUVEC proliferation, CellTiter-Glo luminescence, 72 h; at 10 µM; stronger effect = lower value
# [5] = growth inhibitors of H69AR lung tumor, primary screen, human, duplicate replicates (AID 580;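 active = viability at or under a set limit in both replicates, limit being median viability minus 3 SD, cut at about 48% in these data, passing the limit was not always enough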;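 also: 100% = mean luminescence of untreated wells and 0% = no signal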); settings: H69AR lung tumor cells viability, ATP luminescence, 72 h; at 10 µM; stronger effect = lower value
# [6] = reversal of MRP1-mediated doxorubicin resistance, pilot screen, H69AR cells, doxorubicin co-treatment (AID 601;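 active = viability loss from added drug above about 55%, and viability with drug at most 40%, in both replicates, limit read from the data, passing the limit was not always enough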); settings: CellTiter-Glo, 72 h, at 10 µM; for differential viability (reversal): stronger effect = higher value
# [7] = 384-well plate pilot, post-Golgi transport modulator project, inhibition of yeast transport mutant growth (AID 636; in the data active = inhibition above about 31%); settings: absorbance 615 nm, about 18 h, stronger effect = higher value
# [8] = growth suppression of yeast trafficking mutant, preliminary HTS, modulators of trafficking downstream of Golgi apparatus project, 1536-format plate, OD 615 nm (AID 637; in the data active = inhibition above about 30%); settings: yeast transport mutant growth, absorbance 615 nm, 18 h; stronger effect = higher value
# [9] = OD615 S. cerevisiae growth inhibition, permissive medium, pilot counter-assay, permissive growth control for S. cerevisiae lifespan shortening project (AID 705;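 active = growth inhibition above 25% in both replicates, a cutoff set 3 SD above the mean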); settings: OD615, 24 h, at 10 µM, stronger effect = higher value
# [10] = Restrictive medium S. cerevisiae growth inhibition, OD615, pilot screen of yeast lifespan reduction project, restrictive growth control (AID 706;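 active = growth inhibition above a set limit, 3 SD over mean compound inhibition, in both replicates, cut at about 43% in these data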;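 also: modified DeaD lifespan yeast strain shifted to restrictive glucose medium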); settings: OD615, 48 h, at 10 µM, stronger effect = higher value
# [11] = viability gain of MRP-1-high H69AR cells under doxorubicin, pilot screen, MRP-1 activator project, CellTiter-Glo, duplicate (AID 807); settings: H69AR viability with doxorubicin, CellTiter-Glo luminescence; at 10 µM; stronger effect = higher value;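 also: compound pretreatment 18-22 h then 72 h combined with doxorubicin; 0% = doxorubicin alone and 100% = vehicle without doxorubicin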
# [12] = growth suppression of beta-catenin knockout HCT116, pilot screen, human colon tumor cells (AID 823;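 active = cell viability at or below a set limit in both duplicate runs, the limit being the all-compound median minus 4 SD, cut at about 23% in these data, passing the limit was not always enough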;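 also: 0% = wells killed by 20 µM Hyamine and 100% = untreated DMSO cell wells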); settings: CellTiter-Glo, 60 h, at 10 µM, stronger effect = lower value
# [13] = growth suppression of PTEN-deleted HCT116, pilot screen, cell-based, HCT116 clonal line, CellTiter-Glo (AID 824;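 active = viability at or below 27.92% in each of two runs, the all-compound median minus 4 SD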;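 also: 0% = 20 µM Hyamine control and 100% = vehicle cell control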); settings: 60 h, at 10 µM, stronger effect = lower value
# [14] = inhibitors of the yeast RAM network, pilot screen, dse1pr::URA3 reporter, 5-FOA selection (AID 869;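 active = inhibition over a set limit, the all-compound mean plus 3 SD, in both replicate runs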;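 also: 0% = DMSO wells with no growth and 100% = 10 µM 1-NA-PP1 with full growth; RAM network block rescues cells from 5-FOA so hits raise OD615 growth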); settings: S. cerevisiae dse1pr::URA3 5-FOA growth, OD615, 2 d; at 10 µM; stronger effect = higher value; strain carries analog-sensitive mutant Cbk1 kinase
# [15] = RAM signaling pathway blockade in yeast – S. cerevisiae, Pdr1DBD-CYC8 efflux-inhibited sensitized strain, primary screen (AID 1298;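 active = RAM network inhibition above 8.4% in each of two replicates, 3 SD over the compound average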;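 also: 0% = DMSO untreated cells without growth and 100% = 10 µM 1-NA-PP1 full growth; higher means more yeast growth rescued from 5-FOA killing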); settings: S. cerevisiae cbk1-as DSE1-URA3 strain, 5-FOA growth OD615, 2 d; at 50 µM; stronger effect = higher value
# [16] = H69AR cells + 2 uM doxorubicin, measured here: viability with 2 uM doxorubicin, stronger effect = lower value
# [17] = H69AR cells, compound alone cytotoxicity
SMILES,viability [1] [%],Her2 level [2],viability [3],viability [4],viability [5],differential viability (reversal) ([6]; H69AR cells + 2 uM doxorubicin),"viability [6, 16] [%]","viability [6, 17] [%]",inhibition [7],inhibition [8],growth inhibition [9],growth inhibition [10],viability increase [11],viability [12],viability [13],inhibition [14],RAM network inhibition [15]
COC(=O)CN(c1ccc(OC)cc1)S(=O)(=O)c1ccc(OC)c(OC)c1,89.5,91% (inactive),89.5% (inactive),96.5% (inactive),88.1% (inactive),2.77% (inactive),85.3,88.1,-0.78% (inactive),-2.3% (inactive),-13.7% (inactive),-17% (inactive),-1.06% (inactive),98.5% (inactive),99.5% (inactive),1.75% (inactive),4.96% (inactive)
CCOc1ccc(S(=O)(=O)n2c(C)nc3ccccc32)cc1,93,112% (inactive),93% (inactive),65.8% (inactive),71.2% (inactive),-45.5% (inactive),117,71.2,0.51% (inactive),5.67% (inactive),-11.5% (inactive),0.25% (inactive),1.02% (inactive),98.2% (inactive),96.2% (inactive),1.31% (inactive),1.31% (inactive)
CCOC(=O)N1CCN(C(c2ccc(Cl)cc2)c2sc3nc(C)nn3c2O)CC1 (stereo not drawn),94,89% (inactive),94% (inactive),87.7% (inactive),94.7% (inactive),-8.7% (inactive),103,94.7,-4.67% (inactive),0.33% (inactive),1.38% (inactive),1.06% (inactive),0.03% (inactive),98.4% (inactive),106% (inactive),0.72% (inactive),6.22% (inactive)
COC(=O)CSc1nnc(-c2ccncc2)o1,116,127% (inactive),116% (inactive),105% (inactive),95% (inactive),7.96% (inactive),87,95,-3.25% (inactive),-7.33% (inactive),-2.71% (inactive),-17.9% (inactive),-2.71% (inactive),93.2% (inactive),94.2% (inactive),0.9% (inactive),0.67% (inactive)
COc1ccccc1S(=O)(=O)Cc1ccc(C(=O)N2CCOCC2)o1,113,98.5% (inactive),113% (inactive),105% (inactive),87.6% (inactive),-5.08% (inactive),92.7,87.6,-2.13% (inactive),3.5% (inactive),1.17% (inactive),-2.13% (inactive),-2.08% (inactive),106% (inactive),97.9% (inactive),1.65% (inactive),0.78% (inactive)
COc1ccccc1-c1cc2nc(C)c(CCC(=O)NCc3ccco3)c(C)n2n1,80,88% (inactive),80% (inactive),88% (inactive),89.9% (inactive),1.59% (inactive),88.3,89.9,-2.69% (inactive),0.33% (inactive),-2.34% (inactive),-6.24% (inactive),-3.72% (inactive),97.2% (inactive),98.1% (inactive),1.53% (inactive),4.36% (inactive)
COc1ccc(CCNc2oc(COc3ccccc3Cl)nc2C#N)cc1OC,90,87% (inactive),90% (inactive),56.8% (inactive),92.2% (inactive),-4.1% (inactive),96.3,92.2,-1.6% (inactive),-1.83% (inactive),-10% (inactive),-0.295% (inactive),-1.73% (inactive),88.5% (inactive),73.2% (inactive),1.5% (inactive),2.3% (inactive)
Cc1cccc(N2C(=O)CC(N3CCN(c4cccc(C(F)(F)F)c4)CC3)C2=O)c1 (stereo not drawn),94.5,74.5% (inactive),94.5% (inactive),73.2% (inactive),96.9% (inactive),6.09% (inactive),90.8,96.9,-2.86% (inactive),-9% (inactive),-12.6% (inactive),-8.65% (inactive),3.91% (inactive),97.3% (inactive),97.8% (inactive),1.32% (inactive),5.57% (inactive)
CC(NC(=O)c1cc2c(=O)n(C)c3ccccc3c2n1C)c1ccc2c(c1)OCCO2 (stereo not drawn),94.5,84% (inactive),94.5% (inactive),77% (inactive),42.7% (active),-20.9% (inactive),63.6,42.7,-2.18% (inactive),1.33% (inactive),-5.51% (inactive),-1.51% (inactive),-4.19% (inactive),65.6% (inactive),58.2% (inactive),0.645% (inactive),3.77% (inactive)
Cc1cccc(-n2ncc3c(N(CCO)CCO)ncnc32)c1,97,91.5% (inactive),97% (inactive),78.7% (inactive),90% (inactive),11.3% (inactive),78.7,90,-5.2% (inactive),-1.97% (inactive),-0.18% (inactive),0.945% (inactive),-1.41% (inactive),94.9% (inactive),101% (inactive),2.43% (inactive),-0.31% (inactive)
CC1CN(c2ccc(Oc3ccccc3)cc2)c2nc3c(c(=O)n(CC(N)=O)c(=O)n3C)n2C1 (stereo not drawn),107,101% (inactive),107% (inactive),77.5% (inactive),79.1% (inactive),4.74% (inactive),74.4,79.1,-4.67% (inactive),-5.17% (inactive),-3.86% (inactive),6.34% (inactive),-3.54% (inactive),104% (inactive),94.4% (inactive),2.65% (inactive),6.01% (inactive)
COc1ccc(S(=O)(=O)NCc2ccc3c(c2)OCO3)cc1C(=O)O,96.5,84.5% (inactive),96.5% (inactive),109% (inactive),90.1% (inactive),-3.31% (inactive),93.4,90.1,-4.36% (inactive),-0.33% (inactive),-4.53% (inactive),-6.08% (inactive),-0.34% (inactive),96.9% (inactive),95.4% (inactive),1.89% (inactive),5.84% (inactive)
CN(C)CCN1C(=O)C(O)=C(C(=O)c2cc3ccccc3o2)C1c1ccc(N(C)C)cc1 (stereo not drawn),98.5,105% (inactive),98.5% (inactive),94.1% (inactive),90.2% (inactive),1.66% (inactive),88.5,90.2,-3.47% (inactive),1.17% (inactive),-14.2% (inactive),-14.1% (inactive),-0.2% (inactive),105% (inactive),103% (inactive),0.685% (inactive),2.42% (inactive)
COc1cccc(C2C(C(N)=O)=C(C)Nc3nc(-c4ccccc4Cl)nn32)c1 (stereo not drawn),79.5,92.5% (inactive),79.5% (inactive),69.3% (inactive),92.1% (inactive),15.7% (inactive),76.4,92.1,-5.33% (inactive),-2.83% (inactive),-0.045% (inactive),-2.87% (inactive),-2.66% (inactive),67.2% (inactive),72.2% (inactive),-0.135% (inactive),2.34% (inactive)
Cc1ccc(-c2nc3cnccn3c2Nc2ccc3c(c2)OCO3)o1,91.5,90.5% (inactive),91.5% (inactive),92.4% (inactive),77.7% (inactive),-13.6% (inactive),91.3,77.7,-6.53% (inactive),-2.83% (inactive),-15.8% (inactive),3.3% (inactive),-3.1% (inactive),95.8% (inactive),91.9% (inactive),1.34% (inactive),12.5% (inactive)
CC1(C)CC(=O)N(CC(=O)NCc2ccccc2)c2ccccc2S1(=O)=O,78.5,112% (inactive),78.5% (inactive),106% (inactive),92.6% (inactive),-8.55% (inactive),101,92.6,-4.67% (inactive),-1.33% (inactive),-3.67% (inactive),6.21% (inactive),-1.93% (inactive),107% (inactive),100% (inactive),0.485% (inactive),3.51% (inactive)
CC1CCc2nn(CC(=O)NCCN3CCOCC3)cc2C1 (stereo not drawn),101,113% (inactive),101% (inactive),98.6% (inactive),89.4% (inactive),-8.26% (inactive),97.7,89.4,-2.44% (inactive),-2.33% (inactive),2.41% (inactive),6.26% (inactive),0.93% (inactive),108% (inactive),101% (inactive),0.965% (inactive),4.43% (inactive)
COc1nc(Oc2ccc(=O)n(C)n2)nc(N(C)C)n1,81,107% (inactive),81% (inactive),88.5% (inactive),92.7% (inactive),-2.47% (inactive),95.1,92.7,1.67% (inactive),-9% (inactive),-3.33% (inactive),0.62% (inactive),0.29% (inactive),95.2% (inactive),101% (inactive),2.61% (inactive),1.59% (inactive)
CCOc1ccc(N2CC(C(=O)Nc3ccccc3OC)CC2=O)cc1 (stereo not drawn),106,98% (inactive),106% (inactive),110% (inactive),95.7% (inactive),9.71% (inactive),86,95.7,-3.87% (inactive),-3% (inactive),-7.43% (inactive),-1.77% (inactive),-1.73% (inactive),102% (inactive),102% (inactive),1.8% (inactive),0.63% (inactive)
